These results are taken from PubChem BioAssay AID2234 (The Scripps Research Institute Molecular Screening Center, 2010).

Several values for one entry are separate records, joined by “and”; a condition that tells them apart may be missing. Equal values may be shown once. Screen size: about 320,000 compounds; about 480 (0.15%) were called active. The sample holds actives, similar compounds and a random draw of the others, so the mix is not that of the screen. Rule as the data show it: active = inhibition above about 33%; inactive = the rest. Some compounds were tested as several samples or in several runs, with calls that do not always agree.

The target in the assay is Lytic switch protein BZLF1 (Epstein-Barr virus (strain B95-8)) (UniProt P03206). As to the kind of experiment: Zta-DNA interaction blockers, Epstein-Barr virus – biochemical, fluorescence polarization, single concentration, counter-screen for EBNA-1 inhibitor project, primary screen (AID 2234). The settings on record: ZTA-DNA binding, at 11 µM, stronger effect = higher value.
Lytic switch protein BZLF1 (Epstein-Barr virus (strain B95-8)), sequence (P03206 whole entry, looked up): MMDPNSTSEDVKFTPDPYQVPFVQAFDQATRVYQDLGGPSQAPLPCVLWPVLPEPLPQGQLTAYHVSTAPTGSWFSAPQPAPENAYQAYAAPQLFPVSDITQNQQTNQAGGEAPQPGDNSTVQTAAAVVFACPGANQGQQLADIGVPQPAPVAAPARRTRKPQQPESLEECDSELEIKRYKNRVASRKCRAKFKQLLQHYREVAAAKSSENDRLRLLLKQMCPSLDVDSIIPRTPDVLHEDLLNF
On to `CCn1c(C)nc2cc(C(=O)NNS(=O)(=O)c3ccc(C)cc3C)ccc21`, for which the inhibition is -11% (inactive). `CN1C(=O)/C(=C/c2ccc(C(=O)NC3CCCC3)cc2)Oc2ccccc21`: the inhibition was -2.56% (inactive). With `Cc1ccc(S(=O)(=O)NCc2ccc(C(=O)NC3CCC(C)CC3)cc2)cc1` (centres undefined) the figure was 0.09% (inactive); with `COc1ccc2c(c1)cc1n2CCN=C1NN`, 8.48% (inactive); with `CN(C)Cc1c(O)ccc2occ(C(O)c3ccccc3)c12` (centres undefined), -10.8% (inactive).

Regarding `COc1ccc(C(=O)C2CCCN(C(=O)c3cnsn3)C2)c(C)c1` (centres undefined), the inhibition was -0.75% (inactive).

For `CCc1c(C)nc(N)n2c(SCC(=O)NC3CCCCC3)nnc12`, the inhibition was -21.8% (inactive). With `Cc1ccc(-c2nn(-c3ccc(F)cc3)cc2C(=O)NCC(c2cccs2)N2CCOCC2)cc1` (centres undefined) the figure was 2.78% (inactive). With `CN(Cc1ccco1)S(=O)(=O)c1nnc(NC(=O)c2ccccc2)s1` the figure was 13.9% (inactive). As to `CC(C)Oc1ccc(CN2CCC(n3nccc3NC(=O)c3cccnc3)CC2)cc1`, the inhibition was 6.96% (inactive). With `CCNc1nc(Oc2ccc(C(=O)OC)cc2)nc(N2CCOCC2)n1` the figure was 26.6% (inactive). Next, `COC(=O)[C@H]1[C@H]2C[C@H]3c4[nH]c5ccccc5c4CCN3C[C@@H]2CC[C@@H]1O`: -2.53% (inactive) and 42.8% (active). Consider `Cc1ccc(-c2csc(NC(=O)C3=COCCO3)n2)cc1C`, for which the inhibition was -12.1% (inactive). For `O=C(CCCC(=O)N(CC(=O)NC1CCCC1)Cc1ccccc1Cl)Nc1ccccn1`, the inhibition was 2.7% (inactive). With `CC(C)CNC(=O)C(=O)Nc1ccc(N(C)C)cc1` the figure was -14.2% (inactive); with `Cc1cc(/C=C2\SC(=O)N(C)C2=O)c(C)n1-c1cccc(C(=O)O)c1`, -5.96% (inactive); with `CC(=O)Nc1ccc(NC(=O)COC(=O)c2ccccc2C(=O)c2ccccc2)cc1`, 1.75% (inactive). With `Cc1ccc(Cc2nnc(SCC(=O)Nc3ccccc3C)[nH]c2=O)cc1` the figure was 0.83% (inactive); with `Cc1cccc(N2C(=O)N3[C@H](c4ccc(F)cc4)[C@@H]4C(=O)N(C5CCCCC5)C(=O)[C@@H]4[C@]3(Cc3ccccc3)C2=O)c1`, -2.81% (inactive). In the case of `CCN(C(=O)COC(=O)c1cc(NS(=O)(=O)c2ccc(Cl)c([N+](=O)[O-])c2)ccc1O)C1CCCCC1`, the inhibition is -8.06% (inactive). With `COc1ccc(-c2nonc2NC(=O)c2oc3ccc(F)cc3c2C)cc1OC` the figure was -1.66% (inactive). With `CCN1C(=NCC(C)C)N[C@@H](CCc2ccccc2)[C@H](C(=O)NCC(C)C)[C@H]1C` the figure was -17.1% (inactive); with `Cn1c(N)c(C(=O)COC(=O)/C=C/c2ccc(OC(F)F)cc2)c(=O)n(C)c1=O`, 4.46% (inactive).

With `CCc1c(C)nc2c(-c3ccccc3)c(C)nn2c1Nc1ccc(NC(C)=O)cc1`, the inhibition is -11.9% (inactive). With `CCC(=O)Nc1ccc(Nc2nc(Cl)nc(Nc3ccc(NC(=O)CC)cc3)n2)cc1` the figure was 33.6% (active); with `COc1ccc(OC)c(S(=O)(=O)N2CCCC(C(=O)NCCc3ccccc3)C2)c1` (centres undefined), -17.4% (inactive); with `O=C(CC(NCCN1CCOCC1)C(=O)O)Nc1cccc(Cl)c1` (centres undefined), 5.11% (inactive). As to `Cc1ccccc1CSc1nnc(-c2ccccn2)n1N`, the inhibition is -11.1% (inactive). With `O=C(NCc1ccccc1CN1CCCC1)c1cccc(S(=O)(=O)Nc2ccc(F)cc2)c1` the figure was 3.93% (inactive). Next, `COC(=O)c1ccc(NC(=O)CSc2nnc(Cc3cccn3C)n2-c2ccc(F)cc2)cc1`: 11.4% (inactive). Next, `COc1ccccc1C(=O)Nc1ccc(OCC(=O)N2CCCCC2)cc1`: -10.8% (inactive); `Cc1cc(NC(=O)CS(=O)(=O)c2cn(C)c3ccccc23)no1`: 3.47% (inactive). Turning to `Cc1cc(C(=O)OC(C)C(=O)NC2CCCCC2C)c(C)o1` (centres undefined), the inhibition is -3.44% (inactive). Next, `CC(=O)c1nc(N2C(=O)C3CC=C(C)CC3C2=O)sc1C` (centres undefined): -6.68% (inactive); `CC(C)C(=O)Nc1nnc(SCC(=O)N2C(C)CCCC2C)s1` (centres undefined): -5.72% (inactive). With `C=CCN(C(=O)Nc1ccc2oc(C)nc2c1)c1ccccc1` the figure was 14.4% (inactive). With `CCN(CC)c1ccc(C(=O)Nn2c(C)nc3ccccc3c2=O)cc1` the figure was -9.3% (inactive); with `Cc1cc(/C=C2\SC(=Nc3ccc(N4CCOCC4)cc3)N(C)C2=O)c(C)n1-c1cccnc1`, -10.5% (inactive). For `O=C(NCCCN1CCOCC1)c1ccc2c(c1)N(Cc1cccc(F)c1)C(=O)c1ccccc1S2`, the inhibition is -13.9% (inactive).

As to `O=C(NC1CC1)C1=C[C@H](c2coc3ccccc3c2=O)C[C@H](OCCCCO)O1`, the inhibition is -2.42% (inactive). Next, `CN(C)/C=C(\C#N)C(=O)c1cccnc1Oc1cccc(F)c1`: 1.11% (inactive); `COc1ccc(-c2c(C)nn3c(N4CCC(C(=O)N5CCCCC5)CC4)cc(C)nc23)cc1OC`: 6.7% (inactive); `CC(=O)c1c(C)[nH]c(C(=O)OCC(=O)Nc2c(C)cccc2C)c1C`: 3.88% (inactive). Consider `COCCCNC(=S)N1CCN(c2nc(-c3cccc(OC)c3)cs2)CC1`, for which the inhibition is 0.15% (inactive). With `Cc1cc(C(=O)Nc2ccc(C)c(S(=O)(=O)N3CCOCC3)c2)c2ccccc2n1` the figure was -3.91% (inactive); with `CN1C(=O)/C(=C/c2ccco2)SC1=Nc1cccc(C(=O)O)c1`, 34% (active); with `CN1CCN(Cc2nc3cc(NC(=O)COc4ccc([N+](=O)[O-])cc4)ccc3n2C)CC1`, -16.4% (inactive). Next, `COc1ccc(N2CCN(CCNC(=O)CCN3C(=O)COc4ccccc43)CC2)cc1`: 3.46% (inactive); `COc1cc(-c2nnc(Cn3cc(C(F)(F)F)ccc3=O)o2)cc(OC)c1OC`: 5.1% (inactive); `Cc1cc(/C=N/NC(N)=O)c(C)n1C1CCCCC1`: 15.4% (inactive). In the case of `Cn1nc(C(F)(F)F)cc1-c1ccc(/C=C(\C#N)C(=O)c2cccc(C(F)(F)F)c2)s1`, the inhibition was 9.6% (inactive). Next, `O=C(Cn1cc(C(=O)C2CC2)c2ccccc21)Nc1ccccc1Cl`: 14.6% (inactive).

For the compound `Cc1ccc2c(c1)N(CC(=O)N1CCOCC1)C(=O)CO2`, the inhibition was -24.9% (inactive). As for `COc1ccccc1CNC(=O)C1Cc2ccccc2C(=O)O1` (centres undefined), the inhibition is -9.61% (inactive). For `O=S(=O)(c1cccc(-c2nnc(SC(F)F)n2-c2ccccc2)c1)N1CCCCC1`, the inhibition was -1.62% (inactive). Next, `COc1ccc(C(=O)NC2CC2)cc1OC1CCN(C/C=C/c2ccccc2)CC1`: -17.4% (inactive). Next, `CC(=O)Nc1ccc(S(=O)(=O)N(C)c2ccc(OCC(=O)OCC(=O)N3CCCCC3)cc2)cc1`: -11.6% (inactive); `CC12c3ccccc3C(c3ccccc31)C1C(=O)N(Cc3cccnc3)C(=O)C12` (centres undefined): 5.39% (inactive). With `Cn1c(=O)c2c(ncn2CCc2ccccc2)n(C)c1=O` the figure was -0.22% (inactive); with `Cc1ccc(Cc2cncc(O)c2)cc1S(=O)(=O)O`, -9.54% (inactive). Regarding `O=C(NC(=S)Nc1cccc(-c2ccc(CO)o2)c1)c1cccs1`, the inhibition is -14.3% (inactive).

With `CS(=O)(=O)Nc1cccc(C2=NN(C(=O)c3cccc(F)c3)C(c3cccs3)C2)c1` (centres undefined), the inhibition is -3.98% (inactive). Next, `CC1(c2nnc(-c3ccncc3)o2)CC(c2cccnc2)=NO1` (centres undefined): -4.98% (inactive). Next, `CCC(=O)Nc1ccc(C(=O)Nc2cc(C)on2)cc1`: -11.8% (inactive); `CC(=O)c1sc2nc(SCC(=O)N3CCCCC3)[nH]c(=O)c2c1C`: -1.4% (inactive).

As for `Cc1csc(CN(C)C(=O)CC2C(=O)NCCN2CC(C)(C)C)n1` (centres undefined), the inhibition is 5.13% (inactive). With `Cc1ccc(C(=O)NCC(c2cccs2)N(C)C)cc1S(=O)(=O)N1CCOCC1` (centres undefined) the figure was -3.98% (inactive); with `Cc1nc(-c2ccc(Cl)cc2)sc1C1(C)CC(c2ccccc2F)=NO1` (centres undefined), 0.91% (inactive); with `O=C(CCCCCn1c(=S)[nH]c2ccsc2c1=O)NC1CCCCC1`, 10.7% (inactive). For `O=C(/C=C/c1cc2c(cc1Br)OCO2)NCc1ccc(Cl)cc1`, the inhibition was -6.35% (inactive). With `COc1ccc(C2=NN(C(=O)c3ccccc3C(=O)O)C(c3ccccc3O)C2)cc1` (centres undefined) the figure was -14.4% (inactive); with `O=C(OCC1O[C@@H](OC(=O)c2cc(O)c(O)c(O)c2)[C@@H](OC(=O)c2cc(O)c(O)c(O)c2)[C@@H](OC(=O)c2cc(O)c(O)c(O)c2)[C@@H]1OC(=O)c1cc(O)c(O)c(O)c1)c1cc(O)c(O)c(O)c1` (some centres undefined), 56.7% (active); with `COc1cc(C2/C(=C(\O)c3ccc4c(c3)CC(C)O4)C(=O)C(=O)N2c2nnc(C)s2)cc(OC)c1OC` (centres undefined), -16.7% (inactive). Next, `CC(=O)Nc1ccc(S(=O)(=O)Oc2ccc(Br)cc2C(=S)N2CCOCC2)cc1`: -23.8% (inactive).
